# Tests used:
# Experiment in all cases: DAPPL (digital affinity profiling via proximity ligation, sequencing); 10 mM Tris-HCl pH 7.5, 50 mM NaCl, 1 mM DTT, 4% glycerol, room temperature, 30 min; GST-TFs on glutathione beads, 16-mer random dsDNA library, 0.1% formaldehyde crosslink after washing; high values mean tight binding
# FEV = biological target: T1, FEV (Homo sapiens, UniProt Q99581 1-238); settings: protein: recombinant; tags: N-terminal GST; dsDNA, one strand shown
# T1 sequence: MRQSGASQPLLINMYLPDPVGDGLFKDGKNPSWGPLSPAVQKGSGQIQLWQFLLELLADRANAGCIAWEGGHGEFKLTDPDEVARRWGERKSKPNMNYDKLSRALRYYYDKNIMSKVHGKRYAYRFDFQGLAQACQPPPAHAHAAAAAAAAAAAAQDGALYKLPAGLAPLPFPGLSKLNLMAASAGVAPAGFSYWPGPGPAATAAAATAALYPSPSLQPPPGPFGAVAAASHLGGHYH
# In short: (§1)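 Binding signal is defined as a hexamer's read frequency for one factor over its frequency for the tag-only sample. To obtain reads, GST-fused human transcription factors were expressed in yeast, captured on glutathione beads, barcoded with DNA and pooled with that sample. Pools met 200 nmole of a 16-mer random double-stranded DNA library in Tris/NaCl/DTT/glycerol buffer for 30 min at room temperature before washing, 0.1% formaldehyde crosslinking, proximity ligation (BsaI/T4 ligase, 1 h, 37 °C), PCR and Illumina NextSeq500 sequencing.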
# ETV5 = ETV5 (Homo sapiens, UniProt P41161 1-510); settings: protein: recombinant; tags: N-terminal GST; dsDNA, one strand shown
# ETV5, sequence (P41161 whole entry): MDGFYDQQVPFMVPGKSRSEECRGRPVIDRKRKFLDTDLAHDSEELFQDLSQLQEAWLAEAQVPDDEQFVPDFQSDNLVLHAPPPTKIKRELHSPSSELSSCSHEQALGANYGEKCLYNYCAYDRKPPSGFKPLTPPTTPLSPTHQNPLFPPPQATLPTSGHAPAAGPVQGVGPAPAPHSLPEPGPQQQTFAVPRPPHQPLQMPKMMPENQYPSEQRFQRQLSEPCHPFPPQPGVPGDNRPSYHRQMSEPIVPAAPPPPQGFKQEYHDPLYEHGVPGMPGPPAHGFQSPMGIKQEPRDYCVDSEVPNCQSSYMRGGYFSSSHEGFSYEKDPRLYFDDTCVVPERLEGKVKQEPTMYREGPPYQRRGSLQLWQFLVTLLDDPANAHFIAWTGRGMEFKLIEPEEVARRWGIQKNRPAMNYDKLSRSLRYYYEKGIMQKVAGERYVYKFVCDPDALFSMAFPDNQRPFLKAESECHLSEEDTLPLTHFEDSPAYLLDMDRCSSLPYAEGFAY
# In short: as §1
# HSF1 = HSF1 (Homo sapiens, UniProt Q00613 1-529); settings: protein: recombinant; tags: N-terminal GST; chain copies: 3; dsDNA, one strand shown
# HSF1, sequence (Q00613 whole entry): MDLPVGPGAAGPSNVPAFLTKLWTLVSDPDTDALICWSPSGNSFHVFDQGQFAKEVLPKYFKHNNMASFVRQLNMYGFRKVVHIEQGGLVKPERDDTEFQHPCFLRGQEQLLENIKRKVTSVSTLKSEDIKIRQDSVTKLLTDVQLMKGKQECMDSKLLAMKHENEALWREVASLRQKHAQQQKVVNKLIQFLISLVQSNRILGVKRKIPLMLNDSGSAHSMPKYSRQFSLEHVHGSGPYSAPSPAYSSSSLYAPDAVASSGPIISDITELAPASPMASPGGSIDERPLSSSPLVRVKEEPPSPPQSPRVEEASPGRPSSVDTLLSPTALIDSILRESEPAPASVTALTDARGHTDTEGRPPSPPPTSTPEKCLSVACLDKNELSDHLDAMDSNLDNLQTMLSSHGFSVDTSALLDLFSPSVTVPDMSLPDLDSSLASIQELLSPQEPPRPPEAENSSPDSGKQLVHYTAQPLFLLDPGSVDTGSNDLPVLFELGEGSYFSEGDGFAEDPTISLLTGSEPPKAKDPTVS
# In short: as §1
# SPIC = biological target: T2, SPIC (Homo sapiens, UniProt Q8N5J4 1-248); settings: protein: recombinant; tags: N-terminal GST; dsDNA, one strand shown
# T2 sequence: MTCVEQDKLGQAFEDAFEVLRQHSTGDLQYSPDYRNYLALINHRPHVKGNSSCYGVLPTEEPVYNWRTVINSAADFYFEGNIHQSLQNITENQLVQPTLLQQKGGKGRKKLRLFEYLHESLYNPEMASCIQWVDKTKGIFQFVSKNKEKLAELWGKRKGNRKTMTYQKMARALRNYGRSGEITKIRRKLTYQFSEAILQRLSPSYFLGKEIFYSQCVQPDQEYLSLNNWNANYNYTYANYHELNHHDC
# In short: as §1
# ELF4 = ELF4 (Homo sapiens, UniProt Q99607 1-663); settings: protein: recombinant; tags: N-terminal GST; dsDNA, one strand shown
# ELF4, sequence (Q99607 whole entry): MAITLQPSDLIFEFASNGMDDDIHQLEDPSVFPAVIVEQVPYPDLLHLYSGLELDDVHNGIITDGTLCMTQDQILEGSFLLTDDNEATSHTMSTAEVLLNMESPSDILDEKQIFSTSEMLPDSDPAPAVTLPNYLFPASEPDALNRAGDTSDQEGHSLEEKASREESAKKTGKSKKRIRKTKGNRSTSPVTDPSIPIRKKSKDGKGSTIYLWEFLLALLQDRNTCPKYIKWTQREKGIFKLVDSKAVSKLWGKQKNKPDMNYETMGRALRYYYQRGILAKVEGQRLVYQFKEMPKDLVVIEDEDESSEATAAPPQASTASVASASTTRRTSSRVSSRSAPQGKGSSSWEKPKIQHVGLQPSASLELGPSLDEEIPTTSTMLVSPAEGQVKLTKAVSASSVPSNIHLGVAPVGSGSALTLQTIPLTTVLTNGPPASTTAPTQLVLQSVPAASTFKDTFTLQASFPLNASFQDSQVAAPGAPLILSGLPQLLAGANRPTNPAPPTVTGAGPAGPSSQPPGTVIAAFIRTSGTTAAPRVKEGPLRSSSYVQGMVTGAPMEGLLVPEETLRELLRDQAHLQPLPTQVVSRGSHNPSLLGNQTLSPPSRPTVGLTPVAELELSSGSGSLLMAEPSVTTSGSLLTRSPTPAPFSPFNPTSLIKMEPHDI
# In short: as §1
# ELK4 = biological target: T3, ELK4 (Homo sapiens, UniProt P28324-2 1-405); settings: protein: recombinant; tags: N-terminal GST; dsDNA, one strand shown
# T3 sequence: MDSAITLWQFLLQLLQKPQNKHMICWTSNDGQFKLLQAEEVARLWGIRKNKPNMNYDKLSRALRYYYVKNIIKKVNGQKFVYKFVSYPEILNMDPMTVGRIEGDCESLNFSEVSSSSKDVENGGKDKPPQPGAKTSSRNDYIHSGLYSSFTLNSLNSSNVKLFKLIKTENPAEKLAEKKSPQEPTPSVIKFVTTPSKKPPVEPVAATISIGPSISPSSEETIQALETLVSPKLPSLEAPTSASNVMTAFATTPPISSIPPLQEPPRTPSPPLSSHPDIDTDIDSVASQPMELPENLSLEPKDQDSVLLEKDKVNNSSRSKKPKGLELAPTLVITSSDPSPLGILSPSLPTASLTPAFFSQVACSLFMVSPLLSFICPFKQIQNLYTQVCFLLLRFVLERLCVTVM
# In short: as §1
# ETV2 = biological target: T4, ETV2 (Homo sapiens, UniProt O00321 1-342); settings: protein: recombinant; tags: N-terminal GST; dsDNA, one strand shown
# T4 sequence: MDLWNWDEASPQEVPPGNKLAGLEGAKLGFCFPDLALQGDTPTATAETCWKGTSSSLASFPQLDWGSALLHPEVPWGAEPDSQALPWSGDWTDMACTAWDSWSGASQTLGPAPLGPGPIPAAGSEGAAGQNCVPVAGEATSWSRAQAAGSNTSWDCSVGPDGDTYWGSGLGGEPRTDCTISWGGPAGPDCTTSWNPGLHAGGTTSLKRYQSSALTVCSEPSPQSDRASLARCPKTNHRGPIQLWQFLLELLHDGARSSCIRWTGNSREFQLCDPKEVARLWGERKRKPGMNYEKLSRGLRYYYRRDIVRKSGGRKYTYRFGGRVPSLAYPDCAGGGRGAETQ
# In short: as §1
# ELF3 = biological target: T5, ELF3 (Homo sapiens, UniProt P78545 1-371); settings: protein: recombinant; tags: N-terminal GST; dsDNA, one strand shown
# T5 sequence: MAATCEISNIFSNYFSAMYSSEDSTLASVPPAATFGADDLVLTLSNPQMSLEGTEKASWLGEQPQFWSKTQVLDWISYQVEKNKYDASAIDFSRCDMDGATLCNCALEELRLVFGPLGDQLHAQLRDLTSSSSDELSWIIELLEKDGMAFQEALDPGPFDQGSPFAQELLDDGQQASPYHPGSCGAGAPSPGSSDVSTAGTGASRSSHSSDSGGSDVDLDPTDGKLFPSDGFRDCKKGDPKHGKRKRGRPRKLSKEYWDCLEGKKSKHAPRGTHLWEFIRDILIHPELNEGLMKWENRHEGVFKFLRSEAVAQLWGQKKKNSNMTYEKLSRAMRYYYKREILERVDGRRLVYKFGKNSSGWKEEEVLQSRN
# In short: as §1
# CRX = CRX (Homo sapiens, UniProt O43186 1-299); settings: protein: recombinant; tags: N-terminal GST; dsDNA, one strand shown
# CRX, sequence (O43186 whole entry): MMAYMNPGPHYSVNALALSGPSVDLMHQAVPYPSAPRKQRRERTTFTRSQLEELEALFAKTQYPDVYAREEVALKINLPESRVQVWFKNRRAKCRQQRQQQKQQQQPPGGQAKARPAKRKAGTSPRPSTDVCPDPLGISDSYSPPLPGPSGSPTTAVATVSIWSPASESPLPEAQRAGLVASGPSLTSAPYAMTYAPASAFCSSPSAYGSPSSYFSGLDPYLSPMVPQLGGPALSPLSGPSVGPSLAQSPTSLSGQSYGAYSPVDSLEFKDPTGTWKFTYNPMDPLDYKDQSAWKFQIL
# In short: as §1
# ETV1 = ETV1 (Homo sapiens, UniProt P50549 1-477); settings: protein: recombinant; tags: N-terminal GST; dsDNA, one strand shown
# ETV1, sequence (P50549 whole entry): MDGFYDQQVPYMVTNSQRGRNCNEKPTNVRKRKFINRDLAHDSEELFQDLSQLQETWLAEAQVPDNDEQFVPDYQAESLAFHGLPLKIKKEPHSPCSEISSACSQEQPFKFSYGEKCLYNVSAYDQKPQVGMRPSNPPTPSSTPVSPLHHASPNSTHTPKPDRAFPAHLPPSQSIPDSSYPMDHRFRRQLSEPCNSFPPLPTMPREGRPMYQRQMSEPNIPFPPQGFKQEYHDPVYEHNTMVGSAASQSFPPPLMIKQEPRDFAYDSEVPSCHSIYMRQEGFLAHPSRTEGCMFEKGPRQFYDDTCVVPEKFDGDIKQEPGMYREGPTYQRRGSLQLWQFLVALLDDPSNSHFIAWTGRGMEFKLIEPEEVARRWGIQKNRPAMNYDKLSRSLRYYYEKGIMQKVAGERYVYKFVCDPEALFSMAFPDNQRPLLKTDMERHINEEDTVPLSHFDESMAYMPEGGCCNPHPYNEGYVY
# In short: as §1
# ERF = biological target: T6, ERF (Homo sapiens, UniProt P50548 1-548); settings: protein: recombinant; tags: N-terminal GST; dsDNA, one strand shown
# T6 sequence: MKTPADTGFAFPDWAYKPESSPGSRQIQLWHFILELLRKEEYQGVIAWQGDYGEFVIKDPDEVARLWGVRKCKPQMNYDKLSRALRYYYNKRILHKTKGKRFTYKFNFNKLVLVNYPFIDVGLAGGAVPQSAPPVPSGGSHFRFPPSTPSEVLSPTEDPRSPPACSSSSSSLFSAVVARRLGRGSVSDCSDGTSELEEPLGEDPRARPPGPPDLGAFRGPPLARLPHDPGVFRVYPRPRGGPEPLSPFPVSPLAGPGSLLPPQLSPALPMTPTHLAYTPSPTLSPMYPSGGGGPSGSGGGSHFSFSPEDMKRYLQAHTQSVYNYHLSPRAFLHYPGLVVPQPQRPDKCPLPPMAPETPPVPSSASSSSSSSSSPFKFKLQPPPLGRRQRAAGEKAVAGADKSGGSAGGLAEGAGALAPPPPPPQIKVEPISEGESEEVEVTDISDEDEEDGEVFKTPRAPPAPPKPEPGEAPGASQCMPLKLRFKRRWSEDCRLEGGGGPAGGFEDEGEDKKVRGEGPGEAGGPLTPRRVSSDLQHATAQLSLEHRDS
# In short: as §1
# ETV3L = biological target: T7, ETV3L (Homo sapiens, UniProt Q6ZN32 1-361); settings: protein: recombinant; tags: N-terminal GST; dsDNA, one strand shown
# T7 sequence: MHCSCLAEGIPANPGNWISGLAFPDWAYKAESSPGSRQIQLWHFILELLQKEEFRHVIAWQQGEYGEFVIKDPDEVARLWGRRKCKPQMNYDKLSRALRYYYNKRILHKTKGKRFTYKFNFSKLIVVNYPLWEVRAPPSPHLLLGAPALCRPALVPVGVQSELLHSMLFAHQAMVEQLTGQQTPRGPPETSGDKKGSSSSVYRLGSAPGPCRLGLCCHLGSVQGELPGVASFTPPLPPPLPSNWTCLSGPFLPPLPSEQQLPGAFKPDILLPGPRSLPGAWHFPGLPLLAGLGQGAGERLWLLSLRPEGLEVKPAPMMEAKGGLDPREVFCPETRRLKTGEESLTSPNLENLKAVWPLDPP
# In short: as §1
# ETS2 = biological target: T8, ETS2 (Homo sapiens, UniProt P15036 1-469); settings: protein: recombinant; tags: N-terminal GST; dsDNA, one strand shown
# T8 sequence: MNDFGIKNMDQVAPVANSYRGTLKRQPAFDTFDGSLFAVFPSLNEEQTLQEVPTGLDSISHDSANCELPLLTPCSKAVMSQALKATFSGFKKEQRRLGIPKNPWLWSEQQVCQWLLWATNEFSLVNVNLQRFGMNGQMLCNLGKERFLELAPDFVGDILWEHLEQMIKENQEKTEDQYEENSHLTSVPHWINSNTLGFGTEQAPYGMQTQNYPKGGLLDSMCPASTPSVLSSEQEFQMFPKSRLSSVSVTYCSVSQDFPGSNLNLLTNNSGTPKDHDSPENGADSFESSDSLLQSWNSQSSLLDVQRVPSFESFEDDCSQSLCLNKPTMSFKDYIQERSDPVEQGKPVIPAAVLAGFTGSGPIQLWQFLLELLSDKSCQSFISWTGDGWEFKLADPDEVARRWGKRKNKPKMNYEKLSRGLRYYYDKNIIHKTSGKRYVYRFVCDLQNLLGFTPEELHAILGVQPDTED
# In short: as §1
# SPDEF = biological target: T9, SPDEF (Homo sapiens, UniProt O95238 1-335); settings: protein: recombinant; tags: N-terminal GST; dsDNA, one strand shown
# T9 sequence: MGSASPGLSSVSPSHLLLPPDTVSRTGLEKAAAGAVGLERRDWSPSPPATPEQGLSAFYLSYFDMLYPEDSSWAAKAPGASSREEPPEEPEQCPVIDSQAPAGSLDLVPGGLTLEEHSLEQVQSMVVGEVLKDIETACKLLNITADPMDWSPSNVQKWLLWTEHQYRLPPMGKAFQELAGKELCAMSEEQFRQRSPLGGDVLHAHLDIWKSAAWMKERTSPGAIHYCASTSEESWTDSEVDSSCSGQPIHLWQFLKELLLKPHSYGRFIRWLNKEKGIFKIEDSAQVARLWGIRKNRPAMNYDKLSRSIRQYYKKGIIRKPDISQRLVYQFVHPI
# In short: as §1
# ETV7 = biological target: T10, ETV7 (Homo sapiens, UniProt Q9Y603 1-341); settings: protein: recombinant; tags: N-terminal GST; dsDNA, one strand shown
# T10 sequence: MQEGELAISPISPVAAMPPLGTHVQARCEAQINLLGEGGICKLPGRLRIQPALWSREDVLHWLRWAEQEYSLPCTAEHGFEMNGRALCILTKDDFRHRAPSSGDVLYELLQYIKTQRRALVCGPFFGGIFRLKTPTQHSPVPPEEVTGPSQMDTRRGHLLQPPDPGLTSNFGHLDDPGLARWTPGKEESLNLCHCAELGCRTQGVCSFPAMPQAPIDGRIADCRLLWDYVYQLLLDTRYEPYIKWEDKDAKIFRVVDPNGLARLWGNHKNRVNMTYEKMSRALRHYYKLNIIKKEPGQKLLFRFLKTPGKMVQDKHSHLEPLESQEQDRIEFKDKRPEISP
# In short: as §1
# ELF5 = biological target: T11, ELF5 (Homo sapiens, UniProt Q9UKW6-2 1-255); settings: protein: recombinant; tags: N-terminal GST; dsDNA, one strand shown
# T11 sequence: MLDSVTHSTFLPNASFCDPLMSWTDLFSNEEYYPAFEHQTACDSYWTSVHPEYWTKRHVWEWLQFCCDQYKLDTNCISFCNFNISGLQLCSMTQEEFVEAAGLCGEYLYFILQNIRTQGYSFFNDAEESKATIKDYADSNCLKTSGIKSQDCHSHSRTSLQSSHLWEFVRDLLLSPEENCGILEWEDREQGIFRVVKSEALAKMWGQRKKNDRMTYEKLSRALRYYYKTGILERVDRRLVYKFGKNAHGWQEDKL
# In short: as §1
# ETV3 = biological target: T12, ETV3 (Homo sapiens, UniProt P41162-2 1-143); settings: protein: recombinant; tags: N-terminal GST; dsDNA, one strand shown
# T12 sequence: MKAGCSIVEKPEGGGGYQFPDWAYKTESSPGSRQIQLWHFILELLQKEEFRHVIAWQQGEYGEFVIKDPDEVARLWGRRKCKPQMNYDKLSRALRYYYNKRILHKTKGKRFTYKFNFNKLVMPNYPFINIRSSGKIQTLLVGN
# In short: as §1
# ETV6 = ETV6 (Homo sapiens, UniProt P41212 1-452); settings: protein: recombinant; tags: N-terminal GST; dsDNA, one strand shown
# ETV6, sequence (P41212 whole entry): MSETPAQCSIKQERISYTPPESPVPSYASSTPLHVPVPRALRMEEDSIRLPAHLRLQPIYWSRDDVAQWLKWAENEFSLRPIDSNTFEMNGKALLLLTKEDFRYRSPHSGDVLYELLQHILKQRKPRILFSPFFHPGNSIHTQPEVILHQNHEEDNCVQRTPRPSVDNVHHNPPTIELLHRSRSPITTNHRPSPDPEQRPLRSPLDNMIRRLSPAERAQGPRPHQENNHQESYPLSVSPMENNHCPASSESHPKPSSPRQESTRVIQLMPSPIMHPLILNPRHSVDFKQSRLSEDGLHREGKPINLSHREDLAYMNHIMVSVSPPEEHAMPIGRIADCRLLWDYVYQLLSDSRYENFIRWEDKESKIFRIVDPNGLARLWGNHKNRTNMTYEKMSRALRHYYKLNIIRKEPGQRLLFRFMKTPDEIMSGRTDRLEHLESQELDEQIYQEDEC
# In short: as §1
sequence,measurement,setting,value
TTCAGG,binding signal,FEV,"1.05 fold enrichment (6-mer frequency, TF over GST control)"
same,binding signal,ETV5,"1.13 fold enrichment (6-mer frequency, TF over GST control)"
same,binding signal,HSF1,"1.22 fold enrichment (6-mer frequency, TF over GST control)"
same,binding signal,SPIC,"1.13 fold enrichment (6-mer frequency, TF over GST control)"
same,binding signal,ELF4,"1.11 fold enrichment (6-mer frequency, TF over GST control)"
same,binding signal,ELK4,"1.19 fold enrichment (6-mer frequency, TF over GST control)"
same,binding signal,ETV2,"1.14 fold enrichment (6-mer frequency, TF over GST control)"
same,binding signal,ELF3,"1.07 fold enrichment (6-mer frequency, TF over GST control)"
same,binding signal,CRX,"1.01 fold enrichment (6-mer frequency, TF over GST control)"
same,binding signal,ETV1,"1.15 fold enrichment (6-mer frequency, TF over GST control)"
same,binding signal,ERF,"1.15 fold enrichment (6-mer frequency, TF over GST control)"
same,binding signal,ETV3L,"1.1 fold enrichment (6-mer frequency, TF over GST control)"
same,binding signal,ETS2,"1.12 fold enrichment (6-mer frequency, TF over GST control)"
same,binding signal,SPDEF,"1.25 fold enrichment (6-mer frequency, TF over GST control)"
same,binding signal,ETV7,"1.15 fold enrichment (6-mer frequency, TF over GST control)"
same,binding signal,ELF5,"1.15 fold enrichment (6-mer frequency, TF over GST control)"
same,binding signal,ETV3,"1.1 fold enrichment (6-mer frequency, TF over GST control)"
same,binding signal,ETV6,"1.11 fold enrichment (6-mer frequency, TF over GST control)"
